Bioassay records deposited in PubChem BioAssay by National Center for Advancing Translational Sciences (NCATS).
Rows were chosen to be rich in hits. Some 19% of all compounds tested hit in one or more screens of this group.
KB-V1 cytotox: qHTS assay for MDR1-selective chemotherapeutics: Primary screen using the drug-selected MDR subline cells KB-V1; KB-V1 MDR cells viability, CellTiter-Glo, 72 h; Potency, µM (highest dose often 46.1 µM), hits mostly cytotoxic; 400,000 compounds, 3.4% hits; AID 1347076, 2019; further: nearly all actives have a fitted effect of over 60% in size
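qHTS viability screen in drug-selected KB-V1 MDR cells: 72 h compound treatment at 37 degrees C, ATP luminescence end point.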
HT1080-NT tox: qHTS for induction of synthetic lethality in tumor cells producing 2HG: qHTS for the HT-1080-NT fibrosarcoma cell line | HT-1080-NT fibrosarcoma viability, CellTiter-Glo ATP luminescence, 48 h | Potency, µM (titrated, usually from 46.1 µM), for inactives: at the highest dose activity, negative = less viability, most hits filed as cytotoxic | 360,000 compounds, 1.6% hits;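 further: NT is the 2HG producing partner of a matched IDH1 knockdown line; 0% = DMSO-treated cells and -100% = media-only wells without cells; nearly all actives have a fitted effect of over 55% in size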
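750 cells/well, RPMI + 5% FBS; 2 h settle, compound pin-transfer, 48 h at 37 degrees C. CellTiter-Glo 10 min RT, luminescence. Normalized to DMSO and media-only wells.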
HT1080 IDH1KD tx: qHTS for induction of synthetic lethality in tumor cells producing 2HG: qHTS for the HT-1080-IDH1KD cell line | Potency, µM (highest dose often 46.1 µM), for the others: top-dose activity, negative = toxicity, actives largely listed as cytotoxic | AID 686971, 2013 | HT-1080 IDH1 knockdown viability, ATP luminescence, 48 h | 360,000 compounds, 2% hits;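 further: 0% = DMSO wells and -100% = cell-free medium wells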
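IDH1KD HT-1080 cells, 750/well, RPMI + 5% FBS; compound pinned after 2 h settling; 48 h, 37 °C; CellTiter-Glo luminescence; % activity normalised to DMSO and no-cell wells; curves fitted, classed by r2 and efficacy.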
KB-3-1 cytotox: qHTS assay for MDR1-selective chemotherapeutics: Primary screen using the parental adenocarcinoma cell KB-3-1; 400,000 compounds, 1.4% hits; KB-3-1 viability, CellTiter-Glo ATP luminescence, 72 h; AID 1347075, 2019; Potency, µM (doses to about 46.1 µM), most hits filed as cytotoxic; further: nearly all actives have a fitted effect of over 60% in size
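Cytotoxicity in the drug-sensitive parental line KB-3-1 was scored as loss of CellTiter-Glo luminescence following 72 h incubation with compound. Values come from curve fitting of normalized concentration-response data.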
TDP1 cell CPT: qHTS for Inhibitors of human tyrosyl-DNA phosphodiesterase 1 (TDP1): qHTS in cells in presence of CPT. chicken DT40 Tdp1-/-;hTDP1 cells + 20 nM CPT, ATP luminescence, 48 h. Potency, µM (highest dose often 46.2 µM), without a hit: at the top dose activity change, negative = growth inhibition, most hits filed as inhibitors. 420,000 compounds, 12% hits; further: nearly all actives have a fitted effect of over 55% in size
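Chicken DT40 Tdp1-/- cells complemented with human TDP1, 400 cells/well, exposed to compounds plus 20 nM camptothecin for at least 48 h at 37 C; viability read as ATP content by CellTiter-Glo luminescence.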
DT40 TDP1 no CPT: qHTS for Inhibitors of human tyrosyl-DNA phosphodiesterase 1 (TDP1): qHTS in cells in absence of CPT. Potency, µM (highest dose often 46.2 µM), for inactives: top-dose activity change, negative = growth inhibition, most hits filed as inhibitors. DT40 Tdp1-/- hTDP1 cells, no CPT, ATP luminescence, 48 h. 420,000 compounds, 15% hits; further: nearly all actives have a fitted effect of over 55% in size
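A cellular qHTS used chicken DT40 cells lacking endogenous Tdp1 but carrying stably transfected human TDP1. Compounds were applied without camptothecin, and cell growth kinetics were judged by ATP-dependent luminescence after ≥48 hr.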
* marks the source's active call; other numbers are inactive results; i = inactive; ? = inconclusive; . = not tested or not shown; ! = a repeat was not active; [ ] = dose if it differs, or a comment. The call rests on the fitted dose curve; in most records, active means well fitted curve in the direction sought with a large enough effect; inconclusive means small, poorly fitted or top-dose-only effect, or another doubt; inactive means no such curve, though single readings can be large; an effect the other way counts as inactive or inconclusive. Unless noted, on the % scale 0 is the no-effect control and ±100 the full control effect; potency means the concentration at half of the fitted maximal effect.

SMILES	KB-V1 cytotox	HT1080-NT tox	HT1080 IDH1KD tx	KB-3-1 cytotox	TDP1 cell CPT	DT40 TDP1 no CPT
CCOc1ccc(C(=O)Nc2ccc3oc(-c4cccnc4)nc3c2)cc1	i	.	.	i	1.1%	-16.2%
O=C(COC(=O)c1ccccc1C(=O)c1ccc(Cl)cc1)NCc1ccccc1	i	-11.4%	1.3%	i	?	18.4µM*
O=c1[nH]c(=O)c2nnc(N/N=C\c3ccc(O)cc3)nc2[nH]1	i	10.6%	9.9%	i	20.0%	-15.5%
CC1CCN(C(=O)CSc2nc3ccccc3s2)CC1	14.6µM*	9.3%	6.9%	i	11.8%	-13.9%
COC(=O)c1cc(OC)c(OC)cc1NCC(=O)Nc1ccc(C)cc1	23.1µM*	-0.2%	1.8%	i	-23.3%	-11.2%
CCc1cc(C(=O)Nc2cc(S(=O)(=O)N(CC)CC)ccc2N2CCN(C)CC2)sc1C	i	-9.1%	-7.1%	i	-1.8%	-21.8%
Cc1ccc(NC(=O)CN2C(=O)C3C4C=CC(C4)C3C2=O)cc1S(=O)(=O)N(C)C (configuration not stated)	i	7.2%	9.3%	i	?	?
CCn1cc(CN2CCOc3ccc(C(O)C4CCCCC4)cc3C2)c(C)n1 (configuration not stated)	.	.	.	.	-9.0%[9.04 µM]	?
Cc1cc(C)cc(NC(=O)CN2C(=O)COc3ccc(S(=O)(=O)Nc4ccccc4)cc32)c1	i	.	.	i	-24.1%	-19.3%
COC(=O)c1ccccc1NC(=S)NC(=O)COc1ccccc1	i	-4.4%	-3.0%	i	-18.3%	?
CCN1c2ccccc2NC2N=C(OC)C(c3ccccc3)C21 (configuration not stated)	?	11.2µM*	8.91µM*	i	11.6µM*	13µM*
Cc1cc(OCCCCN2C(=O)NC(C)(C)C2=O)ccc1[N+](=O)[O-]	?	-2.2%	-23.2%	i	?	11.6µM*
CC1CCCC(NC(=O)C2CCN(S(=O)(=O)N3CCCCCC3)CC2)C1C (configuration not stated)	?	15.9%	6.0%	i	?	23.1µM*
CC(=O)NC1C(=O)N(CCN2CCOCC2)c2ccc(C)cc21 (configuration not stated)	?	12.7%	12.0%	i	0.0%	8.6%
Cc1ccccc1C(=O)OCC(=O)Nc1cccc(S(=O)(=O)NC2=NCCC2)c1	i	8.1%	1.5%	i	2.1%	19.0%
CN(C)Cc1cc(O)c(CN(C)C)cc1O	i	7.4%	3.4%	?	2.59µM*	3.66µM*
O=C(COc1ccccc1)N1CCN(c2nnc(-c3ccccc3)c3ccccc23)CC1	4.11µM*	?	-23.1%	?	13µM*	16.4µM*
Cc1ccc(-c2c(C(=O)NCCc3ccc(Cl)cc3)oc(=O)c3ccccc23)cc1	i	.	.	?	?	?
COc1cc(Cl)c(C)cc1NC(=O)c1ccc2c(Cl)c3c(nc2c1)CCC3	i	.	.	i	0.5%	1.4%
COc1cc(SC)ccc1C(=O)Nc1ccc2c(c1)OCCO2	?	1.78µM*	?	i	?	?
CS(=O)(=O)N1CCC[C@@]2(CCN(Cc3ccc(C#N)cc3)C2)C1	.	.	.	.	5.4%	-8.3%
COc1ccccc1NC(=O)CSc1nc2c(oc3ccccc32)c(=O)n1Cc1ccco1	i	.	.	i	14.6µM*	?
COc1ccccc1NC(=S)NC1CCCCC1	i	5.0%	15.3%	i	1.7%	-13.9%
COc1cccc(CN2C(=O)c3ccccc3C2C(=O)NCCc2ccccc2)c1 (configuration not stated)	i	.	.	i	?	-24.6%
CCOc1ccc(-c2cc(C(=O)N3CCN(c4ccccn4)CC3)c3ccccc3n2)cc1	?	?	?	4.11µM*!	5.8µM*	9.2µM*
SMILES	KB-V1 cytotox	HT1080-NT tox	HT1080 IDH1KD tx	KB-3-1 cytotox	TDP1 cell CPT	DT40 TDP1 no CPT
COc1ccc(C(=O)c2ccc(OC)c(OC)c2)cc1OC	i	-0.4%	-7.1%	i	?	?
COC(=O)c1[nH]c2ccc(F)cc2c1NC(=O)CCN1CCN(Cc2ccc3c(c2)OCO3)CC1	?	-8.5%	-9.0%	i	16.4µM*	20.6µM*
NS(=O)(=O)c1ccc(CCNC(=O)c2ccc(OCC3CCCO3)cc2)cc1 (configuration not stated)	i	2.3%	-4.5%	i	-0.1%	-7.3%
CCC1(c2ccccc2)NC(=O)N(CC(=O)N2CCc3ccccc32)C1=O (configuration not stated)	11.6µM*	-1.1%	-0.1%	i	?	-23.0%
COc1cc(NC(=O)N2CCC(CN3CCOCC3)CC2)cc(OC)c1OC	.	.	.	.	-19.8%	-13.5%
CCOC(=O)C1(C)/C(=N/Nc2ccccc2Cl)C(=O)C(=O)N1c1ccccc1 (configuration not stated)	i	-1.0%	0.7%	i	1.5%	-23.5%
COc1ccc(-c2nc(C)c(CCNC(=O)Cc3ccc(F)cc3)s2)cc1OC	?	.	.	i	.	.
COc1ccccc1C(C)Nc1nc(-c2cccnc2)nc2ccccc12 (configuration not stated)	i	?	?	i	18.4µM*	23.1µM*
Cc1ccc(N(Cc2cccs2)C(=O)c2ccccc2[N+](=O)[O-])cc1	.	.	.	.	14.6µM*	9.2µM*
Brc1cccc(-c2nnc3sc(CN4CCC5(CC4)OCCO5)cn23)c1	20.6µM*	3.3%	0.5%	i	?	?
